# Results taken from PubChem BioAssay AID1076 (NMMLSC, 2008).
# Assay: cytotoxicity in LNCaP prostate cells – cell-based, cell event count, single point, cytotoxicity control for prostate differentiation activator project, confirmation (AID 1076);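 note: counts scatter-gated live cells after medium removal discards detached dead cells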
# Settings: LNCaP cell loss, flow cytometry event count, 4 d; event count; at 10 µM; stronger effect = lower value
row,Structure (SMILES),cell event count
1,CCN(CC)CCNC(=O)c1cc2c(-c3ccc(Cl)cc3)nn(C)c2s1,25
2,CCN(CCCNS(=O)(=O)c1ccc2c(c1)oc(=O)n2C)c1cccc(C)c1,151
3,CC(C)Cc1nc2oc3c(N4CCN(CCO)CC4)ncnc3c2c2c1CCCC2,120
4,COc1ccccc1N1CCN(c2nc3ccccc3nc2C(C#N)C(=O)OC(C)C)CC1 (configuration not stated),252
5,Cn1c(C(=O)NCCCN2CCN(c3cccc(Cl)c3)CC2)cc2c(=O)n(C)c3ccccc3c21,251
6,CN1CCN(c2oc(COc3ccc(-c4ccccc4)cc3)nc2C#N)CC1,174
7,Cc1ccccc1-c1nc(CN2CCC(C(=O)N3CCC(C(N)=O)CC3)CC2)c(C)o1,83.5
8,CCOC(=O)c1ccc(-c2n[nH]c(=O)c3ccccc23)cc1,236
9,CCOC(=O)C1=C(O)CCn2c1nc1ccccc12,257
10,Cn1c(=O)[nH]c(=O)c2c1nc(Br)n2CCCSc1nc2ccccc2o1,96
11,CC1=C(n2nnc3ccccc32)C(c2ccccc2)C(C#N)=C(N)O1 (configuration not stated),97.5
12,Cc1cc(C)n2nnnc2c1C#N,172
13,Cc1oc(-c2cccc(Cl)c2)nc1CN1CCCC(C(=O)NCc2ccco2)C1 (configuration not stated),146
14,Cc1cccc(-c2nc(CN3CCCC(C(=O)NC4CCCCCC4)C3)c(C)o2)c1 (configuration not stated),222
15,CCOC(=O)N1CCC(=C2c3ccc(Cl)cc3CCc3cccnc32)CC1,192
16,CCOc1ccc2ccccc2c1C(=O)N1CCN(c2ccccc2)CC1,79.5
17,COC(=O)CN1CCN(C(=O)c2ccc(F)cc2)c2ccccc2C1,157
18,CCOC(=O)CSc1nnc(CNC(=O)c2ccccc2OC)n1-c1ccc(OC)cc1,156
19,O=C(Nc1nc(-c2ccccc2)cs1)C1CCCCN1S(=O)(=O)c1ccccc1 (configuration not stated),210

row,Structure (SMILES),cell event count
1,COc1ccc(CCNC(=O)C2CCCN(Cc3nc(-c4ccccc4C)oc3C)C2)cc1OC (configuration not stated),190
2,CCOC(=O)c1[nH]c(C)c(C(=O)N2CCc3ccccc32)c1C,67
3,CCCNC(=O)C1CN(S(=O)(=O)c2ccccc2)CCN1S(=O)(=O)c1ccccc1 (configuration not stated),67
4,Cc1oc(-c2ccc(Cl)cc2)nc1CN1CCC(C(=O)NCCCN2CCOCC2)CC1,119
5,COc1ccc2c(c1OC)C(=O)N(C(C)C(=O)O)C2=O (configuration not stated),53.5
6,CN(CC(O)COc1ccc(OCC(O)CN(C)C2CCCCC2)cc1)C1CCCCC1 (configuration not stated),118
7,O=C(Cn1c(=O)[nH]c2ccsc2c1=O)NC1CCCCCC1,118
8,O=C(NC1CCCC1)C1CCN(S(=O)(=O)c2cccc3cccnc23)CC1,182
9,COc1ccc(-n2c(C)nc3c(cnn3-c3ccc(Cl)cc3)c2=O)cc1,84
10,CN(C)c1ccc(CNC2CC(C)(C)NC(C)(C)C2)cc1,186
11,N#C/C(=C\c1ccc(O)c(O)c1)C(=O)NCCCc1ccccc1,99
12,O=C(NCCCN1CCOCC1)c1cc2c(s1)CSC2,52.5
13,Cc1ccccc1-c1nc(CN2CCC(C(=O)NCCCN3CCCC3)CC2)c(C)o1,65
14,Cc1ccc(Cl)cc1N1CCN(C(=O)c2cc3c(=O)n(C)c4ccccc4c3n2C)CC1,10.5
15,COc1ccc(-c2ccc(-c3nnn(CC(C)=O)n3)cc2)cc1,116
16,COc1ccc(-c2cc(C(=O)NCc3ccc(Cl)cc3)no2)cc1OC,255
17,CCOC(=O)c1ccccc1NC(=O)Cn1c(-c2nonc2N)nc2ccccc21,122
18,CCn1c(=O)cc(SCC(=O)NCCCN2CCN(c3ccccc3F)CC2)c2ccccc21,338
